# Pf apPOL block: Pf-apPOL DNA polymerase inhibition | Recombinant Pf-apPOL, molecular beacon fluorescence, 1.5 h | inhibition, % at 10 µM | actives 0.25% (n = 210,000)
# mHTT-CaM PPI inh: inhibitors of human mutant huntingtin-calmodulin interaction | P42858 | AlphaScreen His-mHTT/GST-CaM binding, luminescence | inhibition, % at 15 µM | actives 3.6% (n = 190,000)
# Numbers stand for hits; . = inactive; / = no result shown. Sampled rows, rich in hits. Any-hit rate of the full collection: about 3.6%. Rule as the data show it: active = inhibition above about 50%; inactive = the rest.
SMILES,Pf apPOL block,mHTT-CaM PPI inh
Cc1ccc(C)n1-c1ccc(C(=O)ON2C(=O)CCC2=O)cc1,82.3,/
Cc1ccnc(NC(c2ccc([N+](=O)[O-])cc2)c2ccc3cccnc3c2O)c1 (stereo unspecified),.,100
CC(=O)N1CCc2[nH]c3ccc(C(=O)N4CCN(C(C)C)CC4)cc3c2C1,.,.
O=C(CN1CCC2(CC1)N=C(c1ccccc1)C(=O)N2)Nc1cccc(Br)c1,.,.
Cc1c(Cl)cccc1NC(=O)C(=O)NCC(O)c1ccc(C(F)(F)F)cc1 (stereo unspecified),.,.
CC1C(=O)N(Cc2cn(Cc3ccco3)nn2)CCS(=O)(=O)N1Cc1ccc(-c2cccc(N(C)C)c2)cc1 (stereo unspecified),.,64
CCN1C(=O)CC(NCCc2ccc(S(N)(=O)=O)cc2)C1=O (stereo unspecified),.,.
COc1cccc(CNC(=O)c2ccc3c(c2)NC(=O)C2CCCN32)c1OC (stereo unspecified),.,.
O=C(NCCN1CCN(c2ccccc2F)CC1)C1(n2cccc2)CCCCC1,.,.
CC(C)CN1C(=O)C(C)(C)COc2cc(NC(=O)Nc3cccs3)ccc21,.,.
O=C1C(=Cc2ccccc2OC(F)F)Oc2cc(O)ccc21,.,.
CCOc1ccc(C(=O)Nc2c3c(nn2-c2ccc(F)cc2)CS(=O)(=O)C3)cc1,.,.
O=[N+]([O-])c1cc(C(F)(F)F)ccc1N1CCCCC1,.,/
O=C(Nc1ccc2c(c1)OCCO2)c1cc2n(n1)CCCN(Cc1ccc(F)cc1)C2=O,.,.
CC(=O)NCCc1csc(C2CCN(C(=O)c3ccc(N(C)C)cc3)CC2)n1,.,.
CN(C)c1ccc(NC(=O)CCN2CCN(C3c4ccccc4-c4ccccc43)CC2)cc1,.,93
O=[N+]([O-])c1cccc(C(Nc2ccccn2)c2ccc3cccnc3c2O)c1 (stereo unspecified),.,100
COCC(=O)N1CCc2cn(CC(C)C)c3cccc(c23)C1,.,76
Cc1cc(C2CCCN2C(=O)Nc2ccc(C)c(F)c2)on1 (stereo unspecified),.,.
CC(C)(O)C#Cc1ccc(N2C(c3ccsc3)=Cc3ccc(F)cc3C2c2c[nH]c3ccc(C#N)cc23)cc1 (stereo unspecified),.,.
CCCCNc1nc2ccncc2n(Cc2ccccc2)c1=O,.,.
CCOc1ccc(NCC(O)Cn2c(C)c(C)c3ccccc32)cc1 (stereo unspecified),.,84.0
Cc1cccc(NC(c2ccc(O)cc2)c2ccc3ccc(C)nc3c2O)n1 (stereo unspecified),.,97.0
COc1ccccc1CN1COc2ccc3c(c2C1)OC(=Cc1ccco1)C3=O,.,.
CCCN(CCO)Cc1ccc(SC)cc1,.,.
SMILES,Pf apPOL block,mHTT-CaM PPI inh
N#CC1=C(N)Oc2n[nH]c(-c3ccc4c(c3)OCO4)c2C1c1ccc2c(c1)OCO2 (stereo unspecified),.,.
Cn1ccc2c(-c3cccc4ccccc34)cc3c(c21)C1CCC3C1 (stereo unspecified),.,.
O=[N+]([O-])c1ccc(CNc2ccc3c(c2)CCC3)s1,.,83.7
O=C1Nc2ccccc2OC1C(=O)N1CCN(c2cccc(Cl)c2)CC1 (stereo unspecified),.,.
Cn1cc(/C=C2\SC(=Nc3ccccc3)NC2=O)c2ccccc21,.,55
COc1ccc(C2CC(C(F)(F)F)n3nc(C(=O)N4C(C)CCCC4C)c(Cl)c3N2)cc1 (stereo unspecified),.,.
Cc1c(CCCN)c2ccccc2n1-c1ccccc1,.,50.1
COc1cccc(NC(=O)N2CCc3c(nc4cc(-c5ccccc5Cl)[nH]n4c3=O)C2)c1,.,51
Cc1cc2c(c(=O)[nH]1)C(=O)O/C2=C/c1cn[nH]c1-c1cccs1,/,64
CCCc1cc(C2CCCN2Cc2cc(Br)ccc2O)no1 (stereo unspecified),.,.
O=C1CC(NC(=O)C23CC4CC(CC(C4)C2)C3)CN1 (stereo unspecified),.,.
Cn1c(=O)c2c(-c3ccccc3)n(-c3ccccc3)cc2n(C)c1=O,.,.
Cc1c(Cl)cccc1S(=O)(=O)NCC(O)c1ccc(C(F)(F)F)cc1 (stereo unspecified),.,68
COc1ccc(OC)c(NC(=O)Cc2ccc(OC)c(OC)c2)c1,86,.
Cc1nc2cccnc2n1C1CCN(S(=O)(=O)c2cccnc2)C1 (stereo unspecified),.,.
CN(C)c1ccc(NC(=O)c2cccc(I)c2)cc1,.,80
O=C(CSc1cccc2cccnc12)Nc1ccccc1,.,.
COc1ccc(CNC(=O)N2CCC(c3nc4cccnc4n3C)C2)cc1 (stereo unspecified),.,.
Nc1ccc2[nH]c3ccccc3c2c1,.,99
CCOC1=C(C)C(c2ccccc2)Oc2ccccc21 (stereo unspecified),.,.
Oc1ccc(Cl)cc1C1=NNC(c2ccccc2F)C1 (stereo unspecified),.,54.3
Cc1ccc(N=Cc2cc3c(cc2[N+](=O)[O-])OCO3)c(C)c1,.,76
O=C(Cc1nc(-c2cccnc2)n[nH]1)Nc1ccc(F)cc1,.,.
C/C(O)=C1/C(=O)NC2(C)CC1c1cc(Cl)ccc1O2 (stereo unspecified),.,.
CC(C)[C@H]1COCCS(=O)(=O)N1Cc1ccccc1-c1cccc2c1oc1ccccc12,.,53
SMILES,Pf apPOL block,mHTT-CaM PPI inh
COc1ccc(Cl)cc1NC(=O)c1cc2cccc(OC)c2oc1=Nc1ccc(C(=O)O)cc1,.,.
COc1ncccc1CN(C)S(=O)(=O)N(C)C,.,.
Cn1c(N2CCC(C(=O)N3CCN(c4ccc(Cl)cc4)CC3)CC2)cc(=O)n(C)c1=O,.,.
Cc1ccc2[nH]c3c(c2c1)CCCC3NCc1ccc(Cl)cc1 (stereo unspecified),.,72.9
N#CC1=C(N)Oc2n[nH]c(-c3ccccn3)c2C1c1ccco1 (stereo unspecified),.,91
CCc1[nH]nc(-c2ccc(Cl)cc2)c1NC(=O)C(C)C,.,.
COc1cccc(/C=C2\C=C(c3cc(OC)ccc3OC)OC2=O)c1,.,.
O=C(c1ccccc1)N1CCC(CCNS(=O)(=O)c2ccccc2)CC1,.,50.3
CCCNC(=O)c1nc(C)n(C2CCN(C)CC2)c1C,.,.
CCCCC[C@@H](C)N1C[C@H](COCc2ccccc2)Oc2cc(N3CC[C@H](N(C)C)C3)ccc2S1(=O)=O,.,100
CS(=O)(=O)N1CCCc2ccc(NS(=O)(=O)c3ccc(Cl)s3)cc21,.,.
COc1ccc(C(C(=O)Nc2ccc3c(c2)OCO3)N(C)C(=O)CNC(C)=O)cc1 (stereo unspecified),.,.
COc1cccc(CNc2ccc(-c3nc(-c4ccc(C)cc4)no3)cn2)c1,.,.
COc1ccc(S(=O)(=O)N2CCSC2c2ccc(OC)c([N+](=O)[O-])c2)cc1 (stereo unspecified),.,.
COc1ccc(C(=O)N2CCC(n3c(-c4ccoc4)nc4cccnc43)C2)cc1F (stereo unspecified),.,63
O=C(OCc1ccccc1)c1ccc(Sc2ccc(C(=O)OCc3ccccc3)cc2)cc1,.,/
N#CC1=C(N)Oc2n[nH]c(-c3ccccn3)c2C1c1ccc2c(c1)OCO2 (stereo unspecified),.,62.0
COc1cccc(C2C=C(c3ccc(Br)cc3)Nc3nnnn32)c1OC (stereo unspecified),.,.

# Source: PubChem (University of Kansas High Throughput Screening Laboratory)
